# According to article PMC7862700, “An all-to-all approach to the identification of sequence-specific readers for epigenetic DNA modifications on cytosine”:
# Tests used:
# Experiment in all cases: DAPPL (digital affinity profiling via proximity ligation, sequencing); 10 mM Tris-HCl pH 7.5, 50 mM NaCl, 1 mM DTT, 4% glycerol, room temperature, 30 min; GST-TFs on glutathione beads, 16-mer random dsDNA library, 0.1% formaldehyde crosslink after washing; high values mean tight binding
# FLI1 = biological target: T1, FLI1 (Homo sapiens, UniProt Q01543 1-452); conditions: protein: recombinant; tags: N-terminal GST; dsDNA, one strand shown
# T1 sequence: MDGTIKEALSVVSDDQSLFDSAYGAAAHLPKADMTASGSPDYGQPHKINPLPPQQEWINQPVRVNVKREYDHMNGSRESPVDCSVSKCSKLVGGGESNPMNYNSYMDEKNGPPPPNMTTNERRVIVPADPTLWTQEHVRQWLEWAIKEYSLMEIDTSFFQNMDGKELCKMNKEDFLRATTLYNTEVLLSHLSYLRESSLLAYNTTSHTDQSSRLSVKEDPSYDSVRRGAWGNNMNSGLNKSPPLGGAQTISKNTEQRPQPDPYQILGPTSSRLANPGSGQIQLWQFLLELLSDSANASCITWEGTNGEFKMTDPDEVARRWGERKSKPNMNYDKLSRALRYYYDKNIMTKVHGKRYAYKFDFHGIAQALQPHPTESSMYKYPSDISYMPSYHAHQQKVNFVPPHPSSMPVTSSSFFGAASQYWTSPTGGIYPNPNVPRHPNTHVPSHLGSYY
# Method in brief: (§1)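 A tag-only sample was pooled with DNA-barcoded human transcription factors that had been expressed in yeast as GST fusions and captured on glutathione beads. The pools were incubated for 30 min at room temperature with 200 nmole of a random double-stranded 16-mer DNA library in Tris/NaCl/DTT/glycerol buffer, then washed, crosslinked with 0.1% formaldehyde, proximity-ligated (BsaI/T4 ligase, 1 h, 37 °C), PCR-amplified and sequenced on an Illumina NextSeq500. Binding signal is each hexamer's read frequency for a factor divided by its frequency for the tag-only sample.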
# ELK1 = biological target: T2, ELK1 (Homo sapiens, UniProt P19419 1-428); conditions: protein: recombinant; tags: N-terminal GST; dsDNA, one strand shown
# T2 sequence: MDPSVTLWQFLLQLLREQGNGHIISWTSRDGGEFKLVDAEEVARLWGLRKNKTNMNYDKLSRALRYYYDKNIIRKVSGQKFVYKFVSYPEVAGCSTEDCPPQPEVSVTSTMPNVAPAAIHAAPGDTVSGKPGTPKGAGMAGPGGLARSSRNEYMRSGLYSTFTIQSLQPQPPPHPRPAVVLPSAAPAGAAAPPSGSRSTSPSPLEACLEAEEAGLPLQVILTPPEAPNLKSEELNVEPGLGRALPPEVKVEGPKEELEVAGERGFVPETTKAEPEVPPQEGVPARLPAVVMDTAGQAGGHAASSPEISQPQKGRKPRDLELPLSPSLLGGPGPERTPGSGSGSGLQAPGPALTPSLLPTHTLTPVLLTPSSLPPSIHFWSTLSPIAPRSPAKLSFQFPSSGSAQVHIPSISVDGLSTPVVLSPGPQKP
# Method in brief: as §1
# GABPA = biological target: T3, GABPA (Homo sapiens, UniProt Q06546 1-454); conditions: protein: recombinant; tags: N-terminal GST; dsDNA, one strand shown
# T3 sequence: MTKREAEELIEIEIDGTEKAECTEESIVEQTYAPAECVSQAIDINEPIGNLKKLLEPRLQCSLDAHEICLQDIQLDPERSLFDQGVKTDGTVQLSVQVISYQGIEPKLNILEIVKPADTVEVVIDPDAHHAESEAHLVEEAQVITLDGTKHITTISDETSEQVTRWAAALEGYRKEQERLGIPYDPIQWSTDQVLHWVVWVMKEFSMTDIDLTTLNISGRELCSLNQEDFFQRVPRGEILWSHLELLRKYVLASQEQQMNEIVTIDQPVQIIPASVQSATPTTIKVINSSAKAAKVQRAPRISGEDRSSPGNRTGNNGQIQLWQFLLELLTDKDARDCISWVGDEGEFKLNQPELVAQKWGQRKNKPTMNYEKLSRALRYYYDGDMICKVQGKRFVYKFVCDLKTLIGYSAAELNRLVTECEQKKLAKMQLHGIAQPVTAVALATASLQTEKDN
# Method in brief: as §1
# ERG = biological target: T4, ERG (Homo sapiens, UniProt P11308 1-479); conditions: protein: recombinant; tags: N-terminal GST; dsDNA, one strand shown
# T4 sequence: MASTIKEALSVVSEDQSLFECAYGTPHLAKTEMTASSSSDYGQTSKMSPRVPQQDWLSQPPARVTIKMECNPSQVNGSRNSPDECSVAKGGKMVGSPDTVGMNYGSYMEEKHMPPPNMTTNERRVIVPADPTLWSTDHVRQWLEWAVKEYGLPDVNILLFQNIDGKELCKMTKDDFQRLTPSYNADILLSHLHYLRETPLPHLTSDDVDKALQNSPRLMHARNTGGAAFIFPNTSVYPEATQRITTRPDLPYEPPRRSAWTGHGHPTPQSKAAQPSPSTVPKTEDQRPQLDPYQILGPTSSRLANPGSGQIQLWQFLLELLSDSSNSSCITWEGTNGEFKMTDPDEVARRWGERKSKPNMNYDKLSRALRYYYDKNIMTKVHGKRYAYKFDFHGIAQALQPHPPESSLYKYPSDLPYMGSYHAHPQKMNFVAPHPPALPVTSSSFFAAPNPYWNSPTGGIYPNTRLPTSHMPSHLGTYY
# Method in brief: as §1
# ELF1 = ELF1 (Homo sapiens, UniProt P32519 1-619); conditions: protein: recombinant; tags: N-terminal GST; dsDNA, one strand shown
# Method in brief: as §1
# EHF = biological target: T5, EHF (Homo sapiens, UniProt Q9NZC4 1-300); conditions: protein: recombinant; tags: N-terminal GST; dsDNA, one strand shown
# T5 sequence: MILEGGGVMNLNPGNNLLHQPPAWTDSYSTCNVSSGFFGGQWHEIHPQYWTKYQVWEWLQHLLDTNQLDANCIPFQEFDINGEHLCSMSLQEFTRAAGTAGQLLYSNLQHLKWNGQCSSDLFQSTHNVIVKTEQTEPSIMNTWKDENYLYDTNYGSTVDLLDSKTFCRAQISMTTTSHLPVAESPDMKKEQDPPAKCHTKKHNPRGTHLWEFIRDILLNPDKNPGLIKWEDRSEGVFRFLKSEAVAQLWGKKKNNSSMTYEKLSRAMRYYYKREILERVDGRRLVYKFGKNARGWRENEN
# Method in brief: as §1
# SPI1 = SPI1 (Homo sapiens, UniProt P17947 1-270); conditions: protein: recombinant; tags: N-terminal GST; dsDNA, one strand shown
# Method in brief: as §1
# SPIB = SPIB (Homo sapiens, UniProt Q01892 1-262); conditions: protein: recombinant; tags: N-terminal GST; dsDNA, one strand shown
# Method in brief: as §1
# FEV = biological target: T6, FEV (Homo sapiens, UniProt Q99581 1-238); conditions: protein: recombinant; tags: N-terminal GST; dsDNA, one strand shown
# T6 sequence: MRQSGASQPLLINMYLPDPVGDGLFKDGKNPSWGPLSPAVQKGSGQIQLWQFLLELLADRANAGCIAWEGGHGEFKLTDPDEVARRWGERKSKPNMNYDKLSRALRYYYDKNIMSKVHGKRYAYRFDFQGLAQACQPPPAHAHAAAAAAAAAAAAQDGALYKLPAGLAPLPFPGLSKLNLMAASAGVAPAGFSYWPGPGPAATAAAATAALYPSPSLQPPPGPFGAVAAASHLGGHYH
# Method in brief: as §1
# ETV5 = ETV5 (Homo sapiens, UniProt P41161 1-510); conditions: protein: recombinant; tags: N-terminal GST; dsDNA, one strand shown
# Method in brief: as §1
# HSF1 = HSF1 (Homo sapiens, UniProt Q00613 1-529); conditions: protein: recombinant; tags: N-terminal GST; chain copies: 3; dsDNA, one strand shown
# Method in brief: as §1
# SPIC = biological target: T7, SPIC (Homo sapiens, UniProt Q8N5J4 1-248); conditions: protein: recombinant; tags: N-terminal GST; dsDNA, one strand shown
# T7 sequence: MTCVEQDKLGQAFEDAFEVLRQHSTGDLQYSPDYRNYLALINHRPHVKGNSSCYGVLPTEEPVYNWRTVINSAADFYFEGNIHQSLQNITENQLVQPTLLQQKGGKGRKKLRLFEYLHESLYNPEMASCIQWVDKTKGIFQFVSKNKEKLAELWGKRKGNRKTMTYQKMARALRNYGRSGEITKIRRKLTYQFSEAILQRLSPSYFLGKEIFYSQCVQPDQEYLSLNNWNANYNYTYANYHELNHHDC
# Method in brief: as §1
# ELF4 = ELF4 (Homo sapiens, UniProt Q99607 1-663); conditions: protein: recombinant; tags: N-terminal GST; dsDNA, one strand shown
# Method in brief: as §1
# ELK4 = biological target: T8, ELK4 (Homo sapiens, UniProt P28324-2 1-405); conditions: protein: recombinant; tags: N-terminal GST; dsDNA, one strand shown
# T8 sequence: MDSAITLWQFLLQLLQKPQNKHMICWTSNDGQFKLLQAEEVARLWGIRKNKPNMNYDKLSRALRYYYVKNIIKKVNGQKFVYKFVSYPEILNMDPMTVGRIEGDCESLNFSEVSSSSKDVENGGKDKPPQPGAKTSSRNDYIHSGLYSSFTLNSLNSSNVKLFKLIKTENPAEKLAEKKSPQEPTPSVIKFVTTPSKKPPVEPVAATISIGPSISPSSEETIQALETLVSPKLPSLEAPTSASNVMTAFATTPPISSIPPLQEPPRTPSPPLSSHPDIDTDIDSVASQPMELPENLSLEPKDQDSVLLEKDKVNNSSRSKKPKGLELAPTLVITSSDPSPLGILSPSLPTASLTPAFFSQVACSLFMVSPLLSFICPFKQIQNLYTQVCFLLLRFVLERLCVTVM
# Method in brief: as §1
# ETV2 = biological target: T9, ETV2 (Homo sapiens, UniProt O00321 1-342); conditions: protein: recombinant; tags: N-terminal GST; dsDNA, one strand shown
# T9 sequence: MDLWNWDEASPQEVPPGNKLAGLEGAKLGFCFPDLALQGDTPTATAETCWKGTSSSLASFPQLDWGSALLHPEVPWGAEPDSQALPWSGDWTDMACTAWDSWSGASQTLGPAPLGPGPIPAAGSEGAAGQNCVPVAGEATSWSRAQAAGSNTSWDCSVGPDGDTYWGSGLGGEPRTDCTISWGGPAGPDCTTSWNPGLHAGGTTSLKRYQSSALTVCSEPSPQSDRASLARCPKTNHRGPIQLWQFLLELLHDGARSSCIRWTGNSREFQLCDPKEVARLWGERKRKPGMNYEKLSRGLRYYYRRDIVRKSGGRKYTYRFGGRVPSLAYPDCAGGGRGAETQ
# Method in brief: as §1
# ELF3 = biological target: T10, ELF3 (Homo sapiens, UniProt P78545 1-371); conditions: protein: recombinant; tags: N-terminal GST; dsDNA, one strand shown
# T10 sequence: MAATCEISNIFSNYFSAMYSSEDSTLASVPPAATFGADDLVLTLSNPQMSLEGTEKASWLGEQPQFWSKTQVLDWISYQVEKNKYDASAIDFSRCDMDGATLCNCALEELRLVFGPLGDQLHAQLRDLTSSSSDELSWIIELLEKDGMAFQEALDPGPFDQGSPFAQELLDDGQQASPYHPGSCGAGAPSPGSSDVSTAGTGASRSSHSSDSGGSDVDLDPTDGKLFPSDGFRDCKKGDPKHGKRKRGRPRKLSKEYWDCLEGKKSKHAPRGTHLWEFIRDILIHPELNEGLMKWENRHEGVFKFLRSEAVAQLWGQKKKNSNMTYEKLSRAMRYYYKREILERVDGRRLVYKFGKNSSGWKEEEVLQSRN
# Method in brief: as §1
# CRX = CRX (Homo sapiens, UniProt O43186 1-299); conditions: protein: recombinant; tags: N-terminal GST; dsDNA, one strand shown
# Method in brief: as §1
# ETV1 = ETV1 (Homo sapiens, UniProt P50549 1-477); conditions: protein: recombinant; tags: N-terminal GST; dsDNA, one strand shown
# Method in brief: as §1
# Chain of ETV5 (P41161 whole entry): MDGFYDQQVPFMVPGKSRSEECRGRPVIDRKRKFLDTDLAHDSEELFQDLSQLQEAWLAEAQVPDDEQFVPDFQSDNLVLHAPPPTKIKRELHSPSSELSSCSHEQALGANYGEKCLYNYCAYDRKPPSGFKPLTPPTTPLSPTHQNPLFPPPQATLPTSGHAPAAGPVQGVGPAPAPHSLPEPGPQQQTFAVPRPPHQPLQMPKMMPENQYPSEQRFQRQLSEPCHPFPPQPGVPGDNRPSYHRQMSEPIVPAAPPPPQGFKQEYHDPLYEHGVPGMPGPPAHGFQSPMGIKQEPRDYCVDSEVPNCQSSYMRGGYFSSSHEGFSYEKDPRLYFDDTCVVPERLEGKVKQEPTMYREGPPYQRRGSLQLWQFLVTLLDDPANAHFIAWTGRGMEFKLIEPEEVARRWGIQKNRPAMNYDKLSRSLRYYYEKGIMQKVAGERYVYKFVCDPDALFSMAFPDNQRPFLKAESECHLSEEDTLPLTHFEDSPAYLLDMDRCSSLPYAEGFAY
# Chain of CRX (O43186 whole entry): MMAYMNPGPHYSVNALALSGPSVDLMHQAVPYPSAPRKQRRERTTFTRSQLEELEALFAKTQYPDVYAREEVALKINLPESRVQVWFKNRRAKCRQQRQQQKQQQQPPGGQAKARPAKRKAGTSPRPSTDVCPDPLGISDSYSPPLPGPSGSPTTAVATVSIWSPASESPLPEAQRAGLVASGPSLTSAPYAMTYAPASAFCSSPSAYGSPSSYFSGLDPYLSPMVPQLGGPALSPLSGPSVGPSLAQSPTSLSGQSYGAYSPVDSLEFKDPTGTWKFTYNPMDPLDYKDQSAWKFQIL
# Chain of ELF4 (Q99607 whole entry): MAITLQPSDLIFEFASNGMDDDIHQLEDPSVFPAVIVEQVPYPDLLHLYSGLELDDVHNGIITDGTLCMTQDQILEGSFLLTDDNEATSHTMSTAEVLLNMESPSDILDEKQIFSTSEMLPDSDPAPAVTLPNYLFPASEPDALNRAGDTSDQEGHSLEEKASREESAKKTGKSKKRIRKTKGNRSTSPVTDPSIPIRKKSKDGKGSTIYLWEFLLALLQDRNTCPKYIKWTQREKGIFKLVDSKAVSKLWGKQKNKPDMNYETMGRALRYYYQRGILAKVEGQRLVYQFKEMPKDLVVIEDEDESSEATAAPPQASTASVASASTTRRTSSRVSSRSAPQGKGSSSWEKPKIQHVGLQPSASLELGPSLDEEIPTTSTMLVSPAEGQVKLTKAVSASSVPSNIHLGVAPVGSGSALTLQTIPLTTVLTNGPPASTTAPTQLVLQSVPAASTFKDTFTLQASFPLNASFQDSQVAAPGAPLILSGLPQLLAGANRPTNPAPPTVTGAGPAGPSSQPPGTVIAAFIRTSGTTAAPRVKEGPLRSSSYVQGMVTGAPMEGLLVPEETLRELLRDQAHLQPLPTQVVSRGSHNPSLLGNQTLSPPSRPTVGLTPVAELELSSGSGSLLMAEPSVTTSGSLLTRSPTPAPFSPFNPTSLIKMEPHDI
# Chain of HSF1 (Q00613 whole entry): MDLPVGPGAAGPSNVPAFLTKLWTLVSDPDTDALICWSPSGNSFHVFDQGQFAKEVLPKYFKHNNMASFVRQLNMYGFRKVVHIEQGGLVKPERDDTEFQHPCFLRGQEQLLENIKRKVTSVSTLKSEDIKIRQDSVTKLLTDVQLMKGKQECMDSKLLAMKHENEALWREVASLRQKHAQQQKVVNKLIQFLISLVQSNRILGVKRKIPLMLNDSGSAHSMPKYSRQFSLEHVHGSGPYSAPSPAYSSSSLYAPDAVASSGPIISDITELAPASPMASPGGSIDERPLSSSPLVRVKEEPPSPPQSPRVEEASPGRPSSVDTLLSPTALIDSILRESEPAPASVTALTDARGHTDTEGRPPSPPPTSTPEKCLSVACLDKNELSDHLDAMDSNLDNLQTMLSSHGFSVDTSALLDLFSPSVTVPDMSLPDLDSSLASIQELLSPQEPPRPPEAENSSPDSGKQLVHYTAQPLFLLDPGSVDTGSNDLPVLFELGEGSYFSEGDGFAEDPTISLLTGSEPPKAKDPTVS
# Chain of ELF1 (P32519 whole entry): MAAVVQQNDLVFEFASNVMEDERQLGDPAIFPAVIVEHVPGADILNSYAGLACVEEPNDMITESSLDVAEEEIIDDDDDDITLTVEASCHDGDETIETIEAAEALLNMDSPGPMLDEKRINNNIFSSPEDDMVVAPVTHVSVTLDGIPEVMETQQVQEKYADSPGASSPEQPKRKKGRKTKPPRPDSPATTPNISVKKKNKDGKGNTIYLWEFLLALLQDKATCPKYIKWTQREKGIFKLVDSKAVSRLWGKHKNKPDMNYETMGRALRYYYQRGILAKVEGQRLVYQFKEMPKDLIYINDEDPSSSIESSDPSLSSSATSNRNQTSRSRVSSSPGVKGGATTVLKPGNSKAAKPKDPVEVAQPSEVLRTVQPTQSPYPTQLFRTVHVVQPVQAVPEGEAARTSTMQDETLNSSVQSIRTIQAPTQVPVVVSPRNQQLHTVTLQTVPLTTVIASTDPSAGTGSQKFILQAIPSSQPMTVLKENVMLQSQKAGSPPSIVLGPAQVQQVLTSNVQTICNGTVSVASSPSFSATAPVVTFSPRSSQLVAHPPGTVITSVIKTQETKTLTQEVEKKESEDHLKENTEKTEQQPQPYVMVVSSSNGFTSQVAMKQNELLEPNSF
# Chain of SPIB (Q01892 whole entry): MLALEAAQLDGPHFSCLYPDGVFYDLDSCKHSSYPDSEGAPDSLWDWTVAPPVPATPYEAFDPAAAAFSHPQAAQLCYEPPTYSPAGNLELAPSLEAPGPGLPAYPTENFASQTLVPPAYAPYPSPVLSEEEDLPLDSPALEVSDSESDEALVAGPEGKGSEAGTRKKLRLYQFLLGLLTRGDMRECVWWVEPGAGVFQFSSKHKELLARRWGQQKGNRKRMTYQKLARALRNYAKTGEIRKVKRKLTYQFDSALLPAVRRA
# Chain of ETV1 (P50549 whole entry): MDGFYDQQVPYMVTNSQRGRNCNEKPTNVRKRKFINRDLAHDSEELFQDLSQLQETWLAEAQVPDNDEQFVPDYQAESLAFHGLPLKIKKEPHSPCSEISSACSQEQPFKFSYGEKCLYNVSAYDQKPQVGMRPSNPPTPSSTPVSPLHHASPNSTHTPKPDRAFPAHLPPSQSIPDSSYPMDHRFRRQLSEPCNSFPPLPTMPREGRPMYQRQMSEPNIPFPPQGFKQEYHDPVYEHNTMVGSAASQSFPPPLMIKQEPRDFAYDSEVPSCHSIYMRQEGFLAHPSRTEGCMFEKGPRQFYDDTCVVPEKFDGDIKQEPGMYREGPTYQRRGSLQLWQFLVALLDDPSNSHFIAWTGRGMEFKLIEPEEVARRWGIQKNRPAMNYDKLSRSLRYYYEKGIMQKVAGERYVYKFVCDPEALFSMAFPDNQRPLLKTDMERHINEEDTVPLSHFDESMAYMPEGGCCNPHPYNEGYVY
sequence,measurement,setting,value
TATTCG,binding signal,FLI1,"1.11 fold enrichment (6-mer frequency, TF over GST control)"
same,binding signal,ELK1,"1.11 fold enrichment (6-mer frequency, TF over GST control)"
same,binding signal,GABPA,"1.2 fold enrichment (6-mer frequency, TF over GST control)"
same,binding signal,ERG,"1.14 fold enrichment (6-mer frequency, TF over GST control)"
same,binding signal,ELF1,"1.14 fold enrichment (6-mer frequency, TF over GST control)"
same,binding signal,EHF,"1.11 fold enrichment (6-mer frequency, TF over GST control)"
same,binding signal,SPI1,"1.18 fold enrichment (6-mer frequency, TF over GST control)"
same,binding signal,SPIB,"1.16 fold enrichment (6-mer frequency, TF over GST control)"
same,binding signal,FEV,"1.06 fold enrichment (6-mer frequency, TF over GST control)"
same,binding signal,ETV5,"1.11 fold enrichment (6-mer frequency, TF over GST control)"
same,binding signal,HSF1,"1.64 fold enrichment (6-mer frequency, TF over GST control)"
same,binding signal,SPIC,"1.17 fold enrichment (6-mer frequency, TF over GST control)"
same,binding signal,ELF4,"1.17 fold enrichment (6-mer frequency, TF over GST control)"
same,binding signal,ELK4,"1.22 fold enrichment (6-mer frequency, TF over GST control)"
same,binding signal,ETV2,"1.24 fold enrichment (6-mer frequency, TF over GST control)"
same,binding signal,ELF3,"1.35 fold enrichment (6-mer frequency, TF over GST control)"
same,binding signal,CRX,"1.43 fold enrichment (6-mer frequency, TF over GST control)"
same,binding signal,ETV1,"1.05 fold enrichment (6-mer frequency, TF over GST control)"
